Assay [1] addresses T1, 3-phosphoinositide-dependent protein kinase 1 (Homo sapiens) (UniProt O15530).
T1 sequence (whole entry): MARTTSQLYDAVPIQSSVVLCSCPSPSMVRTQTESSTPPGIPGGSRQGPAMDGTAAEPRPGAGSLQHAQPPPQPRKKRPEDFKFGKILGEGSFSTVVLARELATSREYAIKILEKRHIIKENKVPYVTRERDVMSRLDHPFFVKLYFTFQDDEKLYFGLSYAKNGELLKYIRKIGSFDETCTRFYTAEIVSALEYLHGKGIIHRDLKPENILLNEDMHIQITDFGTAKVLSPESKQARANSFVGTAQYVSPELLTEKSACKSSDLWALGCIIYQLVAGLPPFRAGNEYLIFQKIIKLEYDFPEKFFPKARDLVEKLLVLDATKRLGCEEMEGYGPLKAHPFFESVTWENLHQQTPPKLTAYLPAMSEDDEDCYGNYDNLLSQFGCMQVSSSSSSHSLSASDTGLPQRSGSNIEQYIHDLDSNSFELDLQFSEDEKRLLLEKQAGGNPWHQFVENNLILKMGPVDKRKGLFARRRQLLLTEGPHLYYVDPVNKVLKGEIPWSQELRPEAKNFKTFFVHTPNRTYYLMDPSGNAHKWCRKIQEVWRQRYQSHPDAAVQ
Particulars: at 0.1 µM.

The target of assay [2] is cAMP-dependent protein kinase catalytic subunit alpha (Homo sapiens) (UniProt P17612). Particulars: at 0.1 µM.
Assay [3] shares this target. Particulars: at 1 µM.
Assay [4] deals with Protein kinase C alpha type (Homo sapiens) (UniProt P17252). Particulars: at 0.1 µM.
For assay [5] the target is unchanged. Particulars: at 1 µM.
Assay [6] has as its target Protein kinase C beta type (Homo sapiens) (UniProt P05771). Particulars: at 0.1 µM.
Assay [7] shares this target. Particulars: at 1 µM.
The target in assay [8] is Protein kinase C eta type (Homo sapiens) (UniProt P24723). Particulars: at 0.1 µM.
Sequence of Protein kinase C eta type (Homo sapiens) (P24723 whole entry): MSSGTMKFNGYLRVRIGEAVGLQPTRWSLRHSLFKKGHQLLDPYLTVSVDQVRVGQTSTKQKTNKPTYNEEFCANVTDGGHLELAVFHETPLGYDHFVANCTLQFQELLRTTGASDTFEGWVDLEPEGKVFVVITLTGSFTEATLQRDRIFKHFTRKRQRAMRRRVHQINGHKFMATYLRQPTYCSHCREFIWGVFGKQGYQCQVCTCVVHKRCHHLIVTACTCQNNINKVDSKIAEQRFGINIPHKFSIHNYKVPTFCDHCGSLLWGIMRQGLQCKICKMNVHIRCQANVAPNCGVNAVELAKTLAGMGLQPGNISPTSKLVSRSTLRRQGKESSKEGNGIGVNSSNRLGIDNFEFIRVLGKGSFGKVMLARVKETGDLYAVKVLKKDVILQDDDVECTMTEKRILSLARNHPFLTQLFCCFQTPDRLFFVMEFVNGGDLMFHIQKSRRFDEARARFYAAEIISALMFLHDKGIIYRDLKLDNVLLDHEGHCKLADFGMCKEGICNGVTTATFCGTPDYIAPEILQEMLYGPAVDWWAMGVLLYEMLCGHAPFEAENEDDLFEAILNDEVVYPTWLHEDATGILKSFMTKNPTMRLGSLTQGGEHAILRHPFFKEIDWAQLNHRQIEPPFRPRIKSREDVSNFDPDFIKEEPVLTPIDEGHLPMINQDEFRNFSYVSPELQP
For assay [9] the target is unchanged. Particulars: at 1 µM.
Assay [10] has as its target Protein kinase C gamma type (Homo sapiens) (UniProt P05129). Particulars: at 0.1 µM.
For assay [11] the target is unchanged. Particulars: at 1 µM.
The target in assay [12] is T2, Protein kinase C iota type (Homo sapiens) (UniProt P41743).
T2 sequence (whole entry): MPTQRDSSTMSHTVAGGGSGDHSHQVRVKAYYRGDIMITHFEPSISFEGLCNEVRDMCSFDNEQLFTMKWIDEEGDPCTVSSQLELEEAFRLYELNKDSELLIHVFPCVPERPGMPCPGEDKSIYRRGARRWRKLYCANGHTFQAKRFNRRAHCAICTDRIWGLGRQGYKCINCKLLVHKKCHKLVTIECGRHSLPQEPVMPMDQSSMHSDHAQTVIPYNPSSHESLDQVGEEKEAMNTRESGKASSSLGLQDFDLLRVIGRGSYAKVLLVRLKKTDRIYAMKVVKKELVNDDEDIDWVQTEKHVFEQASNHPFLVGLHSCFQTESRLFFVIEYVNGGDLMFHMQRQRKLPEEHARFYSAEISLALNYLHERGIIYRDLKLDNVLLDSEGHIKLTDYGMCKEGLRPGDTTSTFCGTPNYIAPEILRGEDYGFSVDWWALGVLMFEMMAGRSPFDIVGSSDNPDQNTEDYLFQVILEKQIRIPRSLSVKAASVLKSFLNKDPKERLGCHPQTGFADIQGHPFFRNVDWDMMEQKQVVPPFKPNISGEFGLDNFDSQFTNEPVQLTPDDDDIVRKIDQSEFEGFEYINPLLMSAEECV
Particulars: at 0.1 µM.

Assay [13] has as its target T2, Protein kinase C iota type (Homo sapiens). Particulars: at 1 µM.
Assay [14] has as its target Protein kinase C theta type (Homo sapiens) (UniProt Q04759). Particulars: at 0.1 µM.
Assay [15] shares this target. Particulars: at 1 µM.
Assay [16] addresses Protein kinase C beta type (Homo sapiens) (UniProt P05771). Particulars: at 0.1 µM. The source holds these as a separate data set.
Assay [17] has the same target. Particulars: at 1 µM. This is another data set of the same source.
The target in assay [18] is T3, Serine/threonine-protein kinase D1 (Homo sapiens) (UniProt Q15139).
T3 sequence (whole entry): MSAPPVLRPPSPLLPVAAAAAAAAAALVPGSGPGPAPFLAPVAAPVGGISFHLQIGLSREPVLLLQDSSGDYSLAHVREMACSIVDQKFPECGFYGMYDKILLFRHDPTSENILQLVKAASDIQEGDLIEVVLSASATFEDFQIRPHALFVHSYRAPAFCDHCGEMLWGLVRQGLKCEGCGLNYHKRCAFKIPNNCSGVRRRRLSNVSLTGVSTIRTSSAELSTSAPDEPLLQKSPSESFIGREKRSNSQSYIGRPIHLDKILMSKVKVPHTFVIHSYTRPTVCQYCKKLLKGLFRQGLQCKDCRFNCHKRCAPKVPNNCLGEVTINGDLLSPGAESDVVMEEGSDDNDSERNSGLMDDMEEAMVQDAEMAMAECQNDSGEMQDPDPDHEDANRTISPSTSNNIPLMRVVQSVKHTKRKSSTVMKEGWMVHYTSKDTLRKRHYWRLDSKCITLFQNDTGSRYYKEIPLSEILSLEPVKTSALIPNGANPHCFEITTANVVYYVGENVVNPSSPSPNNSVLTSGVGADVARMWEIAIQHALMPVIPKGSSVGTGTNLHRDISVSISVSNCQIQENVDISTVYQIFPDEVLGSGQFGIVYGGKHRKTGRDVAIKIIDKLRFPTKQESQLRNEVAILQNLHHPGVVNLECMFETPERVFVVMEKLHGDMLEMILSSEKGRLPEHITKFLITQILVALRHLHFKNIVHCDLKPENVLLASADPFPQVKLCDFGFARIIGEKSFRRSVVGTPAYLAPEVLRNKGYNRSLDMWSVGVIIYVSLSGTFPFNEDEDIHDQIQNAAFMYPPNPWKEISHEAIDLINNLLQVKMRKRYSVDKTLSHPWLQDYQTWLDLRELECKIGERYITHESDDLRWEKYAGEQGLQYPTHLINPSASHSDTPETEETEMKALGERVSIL
Particulars: at 0.1 µM.

Assay [19] addresses T3, Serine/threonine-protein kinase D1 (Homo sapiens). Particulars: at 1 µM.
The target of assay [20] is T4, Serine/threonine-protein kinase D2 (Homo sapiens) (UniProt Q9BZL6).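 Also: reported percent inhibition values are means, part of the GSK PKIS kinase panel screen.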
T4 sequence (whole entry): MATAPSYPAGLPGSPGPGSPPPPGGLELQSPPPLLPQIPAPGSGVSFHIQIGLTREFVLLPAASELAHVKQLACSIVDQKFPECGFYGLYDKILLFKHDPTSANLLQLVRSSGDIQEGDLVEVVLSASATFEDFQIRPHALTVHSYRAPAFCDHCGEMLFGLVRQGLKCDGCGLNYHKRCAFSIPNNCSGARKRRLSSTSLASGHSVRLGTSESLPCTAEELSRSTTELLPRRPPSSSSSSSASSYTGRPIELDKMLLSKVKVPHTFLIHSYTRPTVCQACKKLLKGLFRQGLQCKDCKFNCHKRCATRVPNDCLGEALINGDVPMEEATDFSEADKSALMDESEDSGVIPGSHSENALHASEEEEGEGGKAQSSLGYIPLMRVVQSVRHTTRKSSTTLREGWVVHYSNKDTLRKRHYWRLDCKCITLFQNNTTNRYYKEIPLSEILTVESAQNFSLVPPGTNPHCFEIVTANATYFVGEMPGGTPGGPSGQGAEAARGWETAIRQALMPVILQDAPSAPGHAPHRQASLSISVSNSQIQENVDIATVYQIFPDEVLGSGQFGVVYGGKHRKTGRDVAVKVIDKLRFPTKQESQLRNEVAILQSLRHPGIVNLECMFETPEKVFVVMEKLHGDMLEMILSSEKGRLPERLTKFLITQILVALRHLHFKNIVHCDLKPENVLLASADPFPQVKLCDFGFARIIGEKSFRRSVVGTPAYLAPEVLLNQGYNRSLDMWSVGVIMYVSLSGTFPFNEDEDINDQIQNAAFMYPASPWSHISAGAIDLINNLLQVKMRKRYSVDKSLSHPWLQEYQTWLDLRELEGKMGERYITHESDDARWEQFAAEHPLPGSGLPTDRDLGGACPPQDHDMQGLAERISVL
Particulars: at 0.1 µM.

Here are results for seven compounds from ChEMBL document CHEMBL1961873, “Compounds: GSK PKIS; Assays: Nanosyn kinase panel” (2012).

Sequence of Protein kinase C beta type (Homo sapiens) (P05771 2-671 limits assumed): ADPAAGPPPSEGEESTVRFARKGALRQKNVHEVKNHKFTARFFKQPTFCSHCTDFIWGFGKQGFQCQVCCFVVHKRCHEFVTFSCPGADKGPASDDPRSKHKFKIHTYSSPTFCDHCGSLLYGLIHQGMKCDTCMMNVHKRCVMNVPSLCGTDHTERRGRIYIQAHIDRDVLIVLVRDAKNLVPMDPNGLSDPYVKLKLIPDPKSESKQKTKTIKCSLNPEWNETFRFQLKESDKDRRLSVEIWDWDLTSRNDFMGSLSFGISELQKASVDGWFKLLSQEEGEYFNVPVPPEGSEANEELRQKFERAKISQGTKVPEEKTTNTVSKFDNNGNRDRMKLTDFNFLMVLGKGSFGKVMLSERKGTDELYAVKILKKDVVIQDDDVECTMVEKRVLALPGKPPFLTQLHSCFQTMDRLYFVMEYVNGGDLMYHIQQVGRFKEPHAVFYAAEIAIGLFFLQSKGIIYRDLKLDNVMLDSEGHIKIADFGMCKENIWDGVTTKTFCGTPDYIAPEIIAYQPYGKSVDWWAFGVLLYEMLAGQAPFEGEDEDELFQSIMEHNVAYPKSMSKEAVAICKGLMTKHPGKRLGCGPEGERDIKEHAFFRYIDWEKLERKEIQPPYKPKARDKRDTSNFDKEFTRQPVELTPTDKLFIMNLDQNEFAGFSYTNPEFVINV
Sequence of Protein kinase C theta type (Homo sapiens) (Q04759 whole entry, looked up): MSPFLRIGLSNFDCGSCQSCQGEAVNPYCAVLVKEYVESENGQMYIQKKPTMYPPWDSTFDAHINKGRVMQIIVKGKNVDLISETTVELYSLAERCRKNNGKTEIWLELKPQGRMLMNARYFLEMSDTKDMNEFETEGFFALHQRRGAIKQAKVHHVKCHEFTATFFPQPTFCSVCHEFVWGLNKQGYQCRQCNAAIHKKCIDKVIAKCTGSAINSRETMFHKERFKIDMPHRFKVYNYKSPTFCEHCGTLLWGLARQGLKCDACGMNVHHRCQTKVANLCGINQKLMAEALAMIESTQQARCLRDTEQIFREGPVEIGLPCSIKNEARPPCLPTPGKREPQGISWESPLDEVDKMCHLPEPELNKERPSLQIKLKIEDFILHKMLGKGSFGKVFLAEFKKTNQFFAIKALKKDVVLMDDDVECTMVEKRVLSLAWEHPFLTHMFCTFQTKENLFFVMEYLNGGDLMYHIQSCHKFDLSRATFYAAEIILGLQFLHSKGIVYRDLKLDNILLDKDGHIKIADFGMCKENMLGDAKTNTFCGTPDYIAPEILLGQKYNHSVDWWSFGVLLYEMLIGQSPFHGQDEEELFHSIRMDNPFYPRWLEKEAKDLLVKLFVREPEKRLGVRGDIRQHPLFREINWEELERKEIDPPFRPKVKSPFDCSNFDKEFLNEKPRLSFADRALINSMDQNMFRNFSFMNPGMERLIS

Consider `Cc1cc(O)cc(C)c1/C=C/c1cncc(C(=O)N(C)C)c1`, for which the inhibition was determined as 4.18% in [1]; 1.98% in [2]; 0.93% in assay [3]; 0.28% in assay [4]; 1.71% in [5]; 0.67% in assay [6]. Also, the inhibition in assay [7] amounted to 1.26%; in assay [8] it was 3%; in [9], 4.61%; in [10], 1.75%; in assay [11] it was 4.07%; in [12], 0.51%. The inhibition in [13] worked out at 1.32%; in assay [14], 0.96%; in assay [15], 0.78%; in [16] it was 0.19%; in assay [17], 3%; in assay [18], 1.61%. The inhibition in [19] is 2.79%; in [20], -2.38%.
Turning to `Nc1nccc(C#Cc2cncnc2Nc2ccc(OCc3cccc(F)c3)c(Cl)c2)n1`, the inhibition in assay [1] turned out to be 2.4%; in assay [2], 1.49%; in assay [3], 2.74%; in [4] it was 1.36%; in assay [5] it was 1.81%; in assay [6] it was 2.69%. In addition, the inhibition in assay [7] was 2.19%; in assay [8], 2.81%; in assay [9] it was -0.12%; in assay [10] it was 5%; in assay [11], 4.21%; in [12], 1.86%. In addition, the inhibition in assay [13] was determined as 3.2%; in assay [14] it was 2.44%; in assay [15], 1.22%; in [16], 0.73%; in assay [17] it was 1.49%; in [18], 3.68%. The inhibition amounted to 6.75% in assay [19] and 4.56% in assay [20].
On to `Cc1nc(-c2ccccc2)n2nc(NCCCN3CCOCC3)ncc12`, for which the inhibition is 2.52% in assay [1]; 2.1% in [2]; 2.12% in assay [3]; -0.23% in assay [4]; 0.9% in assay [5]; -0.19% in assay [6]. The inhibition in assay [7] was 0.04%; in assay [8], 0.77%; in assay [9], 4.23%; in assay [10] it was 2.71%; in assay [11] it was 4.35%; in assay [12], -0.08%. Also, the inhibition in assay [13] is -1.15%; in [14], 1.47%; in assay [15] it was -0.08%; in [16], 1.18%; in [17], 2.05%; in [18], 2.52%. Further, the inhibition in assay [19] turned out to be 3.13%; in assay [20] it was 2.7%.
For `NS(=O)(=O)c1ccc(Nc2cc(-c3cccc(O)c3)n[nH]2)cc1`, the inhibition is 1.78% in [1]; 3% in [2]; 2.6% in [3]; 1.01% in assay [4]; 1.85% in assay [5]; -3.34% in assay [6]. Besides, the inhibition in assay [7] is 1.78%; in assay [8], 3.19%; in assay [9] it was 2.17%; in assay [10] it was 2.3%; in assay [11], 5.97%; in assay [12], 2.37%. Moreover, the inhibition in assay [13] turned out to be 3.83%; in assay [14] it was 3.09%; in [15], 3.2%; in [16], 1.35%; in assay [17], 3.75%; in assay [18], 4.8%. For the same compound, the values for the inhibition in assay [19] and in assay [20] were 11.4% and 5.45%, respectively.
Consider `CC(C)c1ccc(Nc2nccc(-c3cnn4ncccc34)n2)cc1`, for which the inhibition came to 2.46% in assay [1]; 1.64% in [2]; 1.72% in assay [3]; 0.38% in assay [4]; 6.9% in assay [5]; 0.55% in assay [6]. Besides, the inhibition in assay [7] was found to be 1.57%; in [8] it was 1.03%; in [9], 3.89%; in [10] it was 1.93%; in assay [11], 5.49%; in assay [12], 0.41%. Further, the inhibition in assay [13] was -0.49%; in assay [14], 0.56%; in assay [15], 2.84%; in assay [16] it was 0.59%; in [17], 1.47%; in [18], 2.12%. Moreover, the values for the inhibition in assay [19] and in assay [20] were 15.9% and 1.32%, respectively.
As for `O=S(=O)(CCOCc1ccc(-c2ccc3ncnc(Nc4ccc(OCc5cccc(F)c5)c(Cl)c4)c3c2)o1)c1ccccc1`, the inhibition in assay [1] was -0.28%; in assay [2] it was 0.54%; in assay [3], -0.2%; in assay [4] it was 0.23%; in assay [5], 0.58%; in assay [6], -0.21%. In addition, the inhibition is -0.92% in assay [7]; 1.32% in assay [8]; 1.22% in assay [9]; 0.84% in assay [10]; 1.98% in assay [11]; 0.8% in [12]. For the same compound, the inhibition in assay [13] was determined as 0.31%; in assay [14], 0.62%; in assay [15], 0.48%; in assay [16] it was 0.96%; in [17], 1.53%; in [18], 1.15%. Also, the inhibition in [19] was determined as 2.02%; in assay [20], 1.72%.
For `COc1cc2ncnc(Nc3ccc(C)c(O)c3)c2cc1OC`, the inhibition worked out at 1.3% in assay [1]; 2.17% in assay [2]; 3.17% in [3]; 1.06% in assay [4]; 3.24% in [5]; 1.28% in assay [6]. Besides, the inhibition amounted to 5.43% in [7]; 3.76% in assay [8]; 0.65% in assay [9]; 2.11% in assay [10]; 7.37% in [11]; 3.5% in assay [12]. The inhibition in [13] came to 1.78%; in assay [14], 3.41%; in [15], 5.28%; in assay [16], 2.8%; in assay [17], 5.81%; in assay [18], 4.73%. For the same compound, the inhibition in assay [19] stood at 9.92%; in [20] it was 5.41%.
